The source made the active and inactive calls.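 How the source made its calls: active means calcium signal above 60% of the peak acetylcholine response at the M5 receptor, called a positive modulator; inactive means the rest.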
What follows are molecules tested against Muscarinic acetylcholine receptor M4 (Homo sapiens) (UniProt P08173) (assay: off-target M4 muscarinic potentiation – cell-based, CHO-K1 hM4/Gqi5, Fluo-4 calcium flux, ACh EC20, counter-screen for M5 PAM project (AID 743101)). Conditions: Fluo-4, ACh EC20, at 30 µM (top of the series).
Sequence of Muscarinic acetylcholine receptor M4 (Homo sapiens) (P08173 whole entry, looked up): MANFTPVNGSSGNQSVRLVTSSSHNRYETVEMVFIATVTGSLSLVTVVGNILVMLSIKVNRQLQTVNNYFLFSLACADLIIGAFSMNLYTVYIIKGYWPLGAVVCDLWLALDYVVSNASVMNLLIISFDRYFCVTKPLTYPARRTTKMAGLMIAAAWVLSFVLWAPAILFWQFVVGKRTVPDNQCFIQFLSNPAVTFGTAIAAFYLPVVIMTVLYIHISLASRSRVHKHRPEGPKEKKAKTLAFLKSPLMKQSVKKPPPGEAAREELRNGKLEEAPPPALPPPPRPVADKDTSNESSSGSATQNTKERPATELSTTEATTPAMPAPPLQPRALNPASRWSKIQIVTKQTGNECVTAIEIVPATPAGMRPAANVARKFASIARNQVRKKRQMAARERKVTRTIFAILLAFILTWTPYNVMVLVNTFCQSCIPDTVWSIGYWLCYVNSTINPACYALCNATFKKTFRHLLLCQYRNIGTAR

| SMILES | outcome |
| --- | --- |
| CCN(Cc1ccccc1)C(=O)C1CCN(S(=O)(=O)c2ccc3[nH]ncc3c2)CC1 | inactive |
| CCN(Cc1ccccc1Cl)C(=O)C1CCN(S(=O)(=O)c2ccc3[nH]ncc3c2)CC1 | inactive |
| CCN(Cc1ccccc1C(F)(F)F)C(=O)C1CCN(S(=O)(=O)c2ccc3[nH]ncc3c2)CC1 | inactive |
| CCN(C(=O)C1CCN(S(=O)(=O)c2ccc(-n3cccn3)cc2)CC1)[C@H](C)c1ccccc1 | inactive |
| CCN(Cc1ccccc1C(F)(F)F)C(=O)C1CCN(S(=O)(=O)c2ccc3cn[nH]c3c2)CC1 | inactive |
| CCN(Cc1ccccc1C(F)(F)F)C(=O)C1(F)CCN(S(=O)(=O)c2ccc3[nH]ncc3c2)CC1 | inactive |
| CCN(Cc1ccccc1)C(=O)C1CCN(S(=O)(=O)c2ccc3c(c2)OCCO3)CC1 | inactive |
| CCN(C(=O)C1CCN(S(=O)(=O)c2ccc3[nH]ncc3c2)CC1)[C@H](C)c1ccccc1 | inactive |
| CCCN(Cc1ccccc1C(F)(F)F)C(=O)C1CCN(S(=O)(=O)c2ccc3[nH]ncc3c2)CC1 | inactive |
| CCN(C(=O)C1CCN(S(=O)(=O)c2ccc(OC)cc2)CC1)[C@H](C)c1ccccc1 | inactive |
| CCN(Cc1ccccc1)C(=O)C1CCN(S(=O)(=O)c2ccc3cn[nH]c3c2)CC1 | inactive |
